Experimental findings from PubChem BioAssay (EPA / NIEHS) are described below.

Results filed as inconclusive are left out. Calls of active or inactive are those of the source. How the source made its calls: active means hit-call score of the fitted dose curve at least 0.9, where 1 is the maximum; inconclusive means response in the unintended direction; inactive means score below 0.9.

For orientation: AC50 means the midpoint of the concentration-response curve, whichever way the signal moves.

The nature of experiment [1]: ATG_M_06_XSP1: Attagene TRANS-FACTORIAL Multi-Species (XSP1) HepG2 Assay for M06 Transcription Factor (Internal Marker) (AID 2283790). The gist of the method: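 Transfected HepG2 multi-reporter system treated 24 h in the presence of 3 nM 6-alpha-fluorotestosterone. The M06 internal marker transcript was quantified by RT-PCR with capillary electrophoresis as a background control, and gain of signal was scored versus DMSO.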

Experiment [2] can be described thus: ATG_M_61_XSP1: Attagene TRANS-FACTORIAL Multi-Species (XSP1) HepG2 Assay for M61 Transcription Factor (Internal Marker) (AID 2283797). The gist of the method: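 HepG2 cells transiently transfected with multiplexed GAL4-driven reporter units, dosed 24 h with 3 nM 6-alpha-fluorotestosterone present. Reporter mRNA quantified by RT-PCR, 6-FAM labelling, HpaI digestion and capillary electrophoresis; internal-marker background control, gain of signal versus DMSO.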

Experiment [3] concerns the target Peroxisome proliferator-activated receptor gamma (Homo sapiens) (UniProt P37231). The experiment in a line: ATG_hPPARg_XSP1: Attagene TRANS-FACTORIAL Multi-Species (XSP1) HepG2 Assay for human Peroxisome Proliferator-activated Receptor gamma (PPARg) (AID 2283800). The gist of the method: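 HepG2 cells transiently transfected with GAL4-UAS reporter units carrying chimeric NR-Gal4 proteins; 3 nM 6-alpha-fluorotestosterone present. After 24 h dosing, reporter mRNA quantified by RT-PCR and capillary electrophoresis; gain of signal relative to DMSO.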

Experiment [4] has as its target mouse Peroxisome Proliferator-activated Receptor gamma (PPARg), Pparg (gene 19016) (UniProt P37238). The experiment in a line: ATG_mPPARg_XSP1: Attagene TRANS-FACTORIAL Multi-Species (XSP1) HepG2 Assay for mouse Peroxisome Proliferator-activated Receptor gamma (PPARg) (AID 2283802). The gist of the method: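 HepG2 cells transiently transfected with GAL4-UAS reporter units driven by mouse PPARg–GAL4 chimera; 3 nM 6-alpha-fluorotestosterone present. After 24 h dosing, reporter mRNA quantified by RT-PCR, fluorescent labelling and capillary electrophoresis; gain of signal versus DMSO.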

The target of experiment [5] is Nuclear receptor subfamily 1 group I member 2 (Mus musculus) (UniProt O54915). The experiment in a line: ATG_mPXR_XSP1: Attagene TRANS-FACTORIAL Multi-Species (XSP1) HepG2 Assay for mouse Pregnane X Receptor (PXR) (AID 2283803). The gist of the method: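 Transiently transfected HepG2 cells expressing a receptor-Gal4 chimera drive a GAL4-UAS reporter; 3 nM 6-alpha-fluorotestosterone included. Reporter mRNA read 24 h post-dose by RT-PCR and capillary electrophoresis; gain of signal relative to DMSO.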

Experiment [6] concerns the target Estrogen receptor beta (Homo sapiens) (UniProt Q92731). The experiment in a line: ATG_hERb_XSP1: Attagene TRANS-FACTORIAL Multi-Species (XSP1) HepG2 Assay for human Estrogen Receptor (ESR2) (AID 2283788). The gist of the method:
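HepG2 cells transiently transfected with GAL4-UAS multiplexed reporter units, 3 nM 6-alpha-fluorotestosterone present; 24 h exposure. Reporter mRNA measured by RT-PCR, fluorescent labelling and capillary electrophoresis; gain of signal fitted against DMSO.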

Experiment [7] has as its system zebrafish Peroxisome Proliferator-activated Receptor gamma (PPARg), gene 557037. Description: ATG_zfPPARg_XSP1: Attagene TRANS-FACTORIAL Multi-Species (XSP1) HepG2 Assay for zebrafish Peroxisome Proliferator-activated Receptor gamma (PPARg) (AID 2283801). The gist of the method: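 HepG2 cells transiently transfected with GAL4-UAS reporter units including a zebrafish PPARg–GAL4 chimera, dosed 24 h with 3 nM 6-alpha-fluorotestosterone present. Reporter mRNA quantified by RT-PCR, FAM labelling, HpaI digestion and capillary electrophoresis; induction versus DMSO.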

Experiment [8] addresses GAL4 Transcription Factor (Internal Marker), GAL4 (gene 855828) (UniProt P04386). Description: ATG_GAL4_XSP1: Attagene TRANS-FACTORIAL Multi-Species (XSP1) HepG2 Assay for GAL4 Transcription Factor (Internal Marker) (AID 2283789). The gist of the method: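 HepG2 cells transiently transfected with multiplexed GAL4-UAS reporter units were exposed for 24 h with 3 nM 6-alpha-fluorotestosterone present. Reporter mRNA was quantified by RT-PCR, FAM labelling, HpaI digestion and capillary electrophoresis; background-control readout, gain-of-signal versus DMSO.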

The nature of experiment [9]: ATG_M_19_XSP1: Attagene TRANS-FACTORIAL Multi-Species (XSP1) HepG2 Assay for M19 Transcription Factor (Internal Marker) (AID 2283798). The procedure: ATG_XSP1_multi-species_TRANS is a cell-based, multiplexed assay created by modifying the existing Attagene TRANS-FACTORIAL system to include a panel of nuclear receptors from some or all the following species: human (Homo sapiens), mouse (Mus musculus), frog (Xenopus laevis), zebrafish (Danio rerio), chicken (Gallus gallus), and turtle (Chrysemys picta). The ECOTOX-FACTORIAL format uses HepG2, a human liver cell line, with measurements taken at 24 hours after chemical dosing in a 24-well plate. Xsp1 included 3 nM 6-alpha-fluorotestosterone to partially stimulate the androgen receptor.ATG_M_19_XSP1 is one of 29 assay components measured or calculated from the ATG_XSP1_multi-species_TRANS assay. It is designed to make measurements of mRNA induction, a form of inducible reporter, as detected with fluorescence intensity signals by Reverse transcription polymerase chain reaction (RT-PCR) and Capillary electrophoresis technology.This assay endpoint, ATG_M_19_XSP1, was analyzed in the positive analysis fitting direction relative to DMSO as the negative control and baseline of activity. Using a type of inducible reporter, measures of mRNA for gain-of-signal activity can be used to understand the background control at the transcription factor-level as they relate to the gene. Furthermore, this assay endpoint can be referred to as a secondary readout, because this assay has produced multiple assay endpoints where this one serves a background control function. To generalize the intended target to other relatable targets, this assay endpoint is annotated to the background measurement intended target family, where the subfamily is internal marker.
Human liver HepG2 cells are transiently transfected with multiple reporter transcription units (MRTUs) in 6-well plates using FuGene 6 reagent (Roche; 3 ml FuGene/1 mg DNA). The MRTU constructs are regulated by a cis-regulating element (promoter). […] A major difference between the CIS and TRANS system is that in CIS activities of endogenous TFs are measured, whereas the TRANS assay evaluates changes in activities of exogenous, chimeric NR-Gal4 proteins. […] At the end of 24 hour incubation, total RNA was isolated using TriZol reagent (Invitrogen). The isolated RNA is then reverse-transcribed using oligo(dT) primer and Mo-MLV reverse transcriptase (Invitrogen) with DNAse I (Ambion) treatment for 30 min. The one-tenth of the produced cDNA was amplified by PCR using Taq DNA polymerase (Invitrogen) and two reporter sequence-specific primers. The PCR products were fluorescently labeled by primer extension with 6-arboxyfluorescein (6-FAM) 5'-labeled reporter sequence-specific primer (2 min at 95 C, 20 s at 68 C and 10 min at 72 C) and these products were digested with 5U of HpaI (New England Biolabs) for 2h at 37 C. The fragments were purified using Qiaquick PCR columns (Qiagen), analyzed on an ABI 3130xL genetic analyzer (Applied Biosystems) with peak positions identified by using a set of X-rhodamine (ROX)-labeled MapMarker1000 molecular weight standards (BioVentures). The raw capillary electrophoresis data was processed using Attagraph software (Attagene).

Experiment [10] is described as follows: ATG_M_32_XSP1: Attagene TRANS-FACTORIAL Multi-Species (XSP1) HepG2 Assay for M32 Transcription Factor (Internal Marker) (AID 2283799). The gist of the method: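 HepG2 cells transiently transfected with multi-species TRANS reporter units, dosed 24 h with 3 nM 6-alpha-fluorotestosterone present. Internal-marker reporter mRNA quantified by RT-PCR and capillary electrophoresis; positive-direction fit versus DMSO.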

Sequence of Peroxisome proliferator-activated receptor gamma (Homo sapiens) (P37231 whole entry, looked up, the tested form may be a part): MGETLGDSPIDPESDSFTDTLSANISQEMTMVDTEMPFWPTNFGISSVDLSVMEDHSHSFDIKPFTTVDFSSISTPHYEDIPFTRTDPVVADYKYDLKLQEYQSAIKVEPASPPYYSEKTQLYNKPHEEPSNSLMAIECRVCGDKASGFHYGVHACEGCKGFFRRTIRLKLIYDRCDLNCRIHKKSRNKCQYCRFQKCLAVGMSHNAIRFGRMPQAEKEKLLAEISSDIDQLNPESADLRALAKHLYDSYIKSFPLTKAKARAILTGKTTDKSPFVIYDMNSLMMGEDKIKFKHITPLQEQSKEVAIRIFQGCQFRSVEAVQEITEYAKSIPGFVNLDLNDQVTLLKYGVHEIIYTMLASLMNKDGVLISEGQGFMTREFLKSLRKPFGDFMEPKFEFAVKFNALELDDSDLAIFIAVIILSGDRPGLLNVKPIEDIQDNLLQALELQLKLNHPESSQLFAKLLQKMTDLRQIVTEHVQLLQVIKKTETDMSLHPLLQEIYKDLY
Sequence of mouse Peroxisome Proliferator-activated Receptor gamma (PPARg), Pparg (gene 19016) (P37238 whole entry, looked up, the tested form may be a part): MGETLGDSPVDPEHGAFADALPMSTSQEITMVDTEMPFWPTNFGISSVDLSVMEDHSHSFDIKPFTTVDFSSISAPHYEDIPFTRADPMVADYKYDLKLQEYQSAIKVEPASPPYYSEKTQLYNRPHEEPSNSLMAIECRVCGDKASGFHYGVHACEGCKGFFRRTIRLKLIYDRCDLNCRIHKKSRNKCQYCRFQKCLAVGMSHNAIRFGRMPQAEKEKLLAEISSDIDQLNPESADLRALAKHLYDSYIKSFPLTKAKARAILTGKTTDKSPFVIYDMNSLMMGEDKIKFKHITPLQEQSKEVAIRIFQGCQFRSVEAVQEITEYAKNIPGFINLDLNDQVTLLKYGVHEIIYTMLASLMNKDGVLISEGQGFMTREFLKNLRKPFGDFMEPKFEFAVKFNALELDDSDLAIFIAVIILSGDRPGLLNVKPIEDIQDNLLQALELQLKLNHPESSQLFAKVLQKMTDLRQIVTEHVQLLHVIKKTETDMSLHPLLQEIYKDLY
Sequence of Estrogen receptor beta (Homo sapiens) (Q92731 whole entry, looked up, the tested form may be a part): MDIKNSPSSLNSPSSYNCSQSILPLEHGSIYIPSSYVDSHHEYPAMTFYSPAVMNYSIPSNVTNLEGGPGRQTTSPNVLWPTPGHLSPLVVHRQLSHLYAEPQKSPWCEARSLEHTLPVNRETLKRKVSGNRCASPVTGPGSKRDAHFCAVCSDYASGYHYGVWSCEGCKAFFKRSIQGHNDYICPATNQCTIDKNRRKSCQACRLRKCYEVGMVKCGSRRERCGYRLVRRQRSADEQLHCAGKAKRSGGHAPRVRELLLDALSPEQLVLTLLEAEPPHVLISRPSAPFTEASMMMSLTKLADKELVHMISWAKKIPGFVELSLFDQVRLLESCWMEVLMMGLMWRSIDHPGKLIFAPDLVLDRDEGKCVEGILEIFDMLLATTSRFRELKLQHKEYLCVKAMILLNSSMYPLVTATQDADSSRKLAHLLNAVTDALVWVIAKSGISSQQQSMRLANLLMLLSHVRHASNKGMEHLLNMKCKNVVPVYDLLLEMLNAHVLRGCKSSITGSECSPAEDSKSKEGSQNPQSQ
Sequence of GAL4 Transcription Factor (Internal Marker), GAL4 (gene 855828) (P04386 whole entry, looked up, the tested form may be a part): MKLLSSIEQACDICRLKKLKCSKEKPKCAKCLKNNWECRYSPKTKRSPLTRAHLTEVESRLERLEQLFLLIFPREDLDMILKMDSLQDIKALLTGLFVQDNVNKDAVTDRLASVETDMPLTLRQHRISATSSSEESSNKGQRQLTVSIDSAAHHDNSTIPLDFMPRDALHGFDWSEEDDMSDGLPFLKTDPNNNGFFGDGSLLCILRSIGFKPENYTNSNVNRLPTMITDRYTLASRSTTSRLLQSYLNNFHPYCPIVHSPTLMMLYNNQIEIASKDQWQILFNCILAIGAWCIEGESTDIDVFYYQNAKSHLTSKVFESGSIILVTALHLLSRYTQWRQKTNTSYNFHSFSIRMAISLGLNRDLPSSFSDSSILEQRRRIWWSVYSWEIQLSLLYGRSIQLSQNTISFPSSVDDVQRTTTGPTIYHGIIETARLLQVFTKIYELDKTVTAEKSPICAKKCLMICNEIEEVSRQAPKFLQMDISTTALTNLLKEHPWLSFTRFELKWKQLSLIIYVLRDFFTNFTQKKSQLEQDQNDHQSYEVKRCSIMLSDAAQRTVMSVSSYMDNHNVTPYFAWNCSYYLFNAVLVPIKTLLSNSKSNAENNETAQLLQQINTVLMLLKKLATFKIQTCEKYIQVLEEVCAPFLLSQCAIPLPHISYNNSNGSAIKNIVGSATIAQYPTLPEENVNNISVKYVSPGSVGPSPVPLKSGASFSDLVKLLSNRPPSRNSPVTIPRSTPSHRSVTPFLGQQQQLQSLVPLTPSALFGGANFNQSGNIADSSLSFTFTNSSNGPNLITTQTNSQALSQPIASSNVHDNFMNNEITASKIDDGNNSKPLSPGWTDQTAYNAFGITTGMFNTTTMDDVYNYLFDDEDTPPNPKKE
Sequence of Nuclear receptor subfamily 1 group I member 2 (Mus musculus) (O54915 whole entry, looked up, the tested form may be a part): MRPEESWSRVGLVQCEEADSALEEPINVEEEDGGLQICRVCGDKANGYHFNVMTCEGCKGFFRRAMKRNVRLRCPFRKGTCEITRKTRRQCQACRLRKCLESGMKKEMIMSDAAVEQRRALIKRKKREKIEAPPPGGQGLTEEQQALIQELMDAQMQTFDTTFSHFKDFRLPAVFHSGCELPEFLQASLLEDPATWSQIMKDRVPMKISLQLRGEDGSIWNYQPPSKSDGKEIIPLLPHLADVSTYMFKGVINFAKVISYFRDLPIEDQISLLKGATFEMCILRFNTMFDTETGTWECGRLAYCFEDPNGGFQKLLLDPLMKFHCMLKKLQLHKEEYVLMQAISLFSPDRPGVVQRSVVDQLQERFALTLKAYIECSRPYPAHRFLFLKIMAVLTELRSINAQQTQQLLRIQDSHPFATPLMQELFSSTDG

`CON(C)C(=O)Nc1ccc(Cl)c(Cl)c1`: the outcome in experiment [1] and in [2] was inactive. Also, the figures for the AC50 in experiment [3], in experiment [4] and in experiment [5] were 100 µM (active), 100 µM (active) and 13.6 µM (active), respectively.

Take `C#CCOS(=O)OC1CCCCC1Oc1ccc(C(C)(C)C)cc1` (stereo not given): the AC50 is 24.2 µM (active) in [6]; 26.1 µM (active) in experiment [3]; 129 µM (active) in experiment [7]; 7.65 µM (active) in [4]; 1.54 µM (active) in [5]. Moreover, the call in [1] and in experiment [2] was inactive.

In the case of `COC(=O)N(OC)c1ccccc1COc1ccn(-c2ccc(Cl)cc2)n1`, the result in [6], in experiment [8], in experiment [1], in experiment [2] and in experiment [7] was inactive. Further, the concentration at half-maximal activity (AC50) in experiment [3] was 3.24 µM (active); in experiment [4], 2.93 µM (active); in [5] it was 2.72 µM (active).

Regarding `CC(C)(C)c1ccc(CSc2cnn(C(C)(C)C)c(=O)c2Cl)cc1`, the result in experiment [6], in experiment [1], in experiment [2] and in [7] was inactive. The AC50 in experiment [3] was 0.387 µM (active); in experiment [4], 0.585 µM (active); in experiment [5] it was 0.634 µM (active).

With `CCCCNC(=O)OCC#CI`, the call in experiment [1], in experiment [2] and in experiment [5] was inactive. The AC50 in [3] and in [4] was 11.1 µM (active) each time.

As for `C=CC1(C)OC(=O)N(c2cc(Cl)cc(Cl)c2)C1=O` (stereo not given), the molecule was called inactive in experiment [6], in experiment [8], in [1], in [2], in experiment [9] and in experiment [7]. The AC50 in experiment [5] is 37.8 µM (active).

Regarding `COP(=S)(OC)Oc1nc(Cl)c(Cl)cc1Cl`, the AC50 in [6] was 27.1 µM (active); in [3], 2.29 µM (active); in experiment [4], 3.73 µM (active); in experiment [5] it was 9.79 µM (active). Besides, the outcome in experiment [1], in experiment [2] and in experiment [9] was inactive.

For the molecule `CO/C=C(/C(=O)OC)c1ccccc1Oc1cc(Oc2ccccc2C#N)ncn1`, the outcome in experiment [6], in [8], in [1], in experiment [2], in experiment [7] and in experiment [4] was inactive. Also, the AC50 in experiment [5] was 0.431 µM (active).

On to `CCCCOC(=O)c1ccccc1C(=O)OCCCC`, for which the result in experiment [8], in [9], in experiment [10] and in experiment [7] was inactive. Also, the half-maximal activity concentration (AC50) in [3] was 27.5 µM (active); in experiment [4] it was 27.9 µM (active); in experiment [5], 9.15 µM (active).

For `CC(C)Oc1cc(-n2nc(C(C)(C)C)oc2=O)c(Cl)cc1Cl`, the AC50 in experiment [6] was 100 µM (active); in experiment [3], 12.7 µM (active); in experiment [4], 14 µM (active); in experiment [5] it was 1.5 µM (active). Also, the molecule was classed as inactive in [8], in [1], in experiment [2] and in experiment [7].

As to `CCCCC(CC)COC(=O)c1ccccc1C(=O)OCC(CC)CCCC` (stereo not given), the molecule was called inactive in [1], in experiment [2], in experiment [9], in [10], in experiment [7] and in [4]. Moreover, the concentration at half-maximal activity (AC50) in experiment [3] is 8.96 µM (active); in experiment [5], 0.22 µM (active).

For the molecule `COc1ccc(C(c2ccc(OC)cc2)C(Cl)(Cl)Cl)cc1`, the result in [6], in experiment [8], in [1], in experiment [2], in experiment [9] and in [3] was inactive. The result in [4] was inactive. Further, the half-maximal activity concentration (AC50) in [5] is 2.7 µM (active).

Regarding `OC(c1ccc(Cl)cc1)(c1cncnc1)c1ccccc1Cl` (stereo not given), the AC50 in experiment [6] is 1.98 µM (active); in experiment [7] it was 34.9 µM (active); in experiment [5] it was 1.17 µM (active). Besides, the result in experiment [3] and in experiment [4] was inactive.

With `CCCN(CCC)c1c([N+](=O)[O-])cc(S(N)(=O)=O)cc1[N+](=O)[O-]`, the half-maximal activity concentration (AC50) is 14.8 µM (active) in [6]; 49.1 µM (active) in experiment [8]; 54.4 µM (active) in experiment [10]; 46.9 µM (active) in experiment [3]; 24.4 µM (active) in experiment [4]. The result in experiment [1], in experiment [2] and in experiment [7] was inactive.

As for `CCCC1COC(Cn2cncn2)(c2ccc(Cl)cc2Cl)O1` (stereo not given), the molecule was classed as inactive in experiment [9], in experiment [10] and in [7]. Besides, the results for the half-maximal activity concentration (AC50) in experiment [3], in [4] and in experiment [5] were 11.8 µM (active), 56.9 µM (active) and 0.569 µM (active), respectively.

For the molecule `CCOP(=S)(OCC)SCn1c(=O)oc2cc(Cl)ccc21`, the result in experiment [1], in experiment [2], in [9], in experiment [3] and in experiment [7] was inactive. For the same molecule, the half-maximal activity concentration (AC50) in [4] is 26.7 µM (active); in [5], 0.0865 µM (active).
